HT1080-NT tox = kills 2HG-producing HT-1080-NT fibrosarcoma cells; HT-1080-NT fibrosarcoma viability, CellTiter-Glo ATP luminescence, 48 h; Potency, µM (doses to about 46.1 µM), inactives show top-dose activity, negative = less viability, usual class: cytotoxic; 1.6% of 360,000 active; AID 686970;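 note: NT is the 2HG producing partner of a matched IDH1 knockdown line; 0% = DMSO-treated cells and -100% = media-only wells without cells; nearly all actives have a fitted effect of over 55% in size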
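HT-1080-NT; 750 cells/well; 5% FBS RPMI; 48 h compound, 37 degrees C; CellTiter-Glo luminescence; curve fitting and curve-class assignment.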
ATXN2 expr inh = inhibitors of ATXN2 expression | Potency, µM (top dose mostly 57 µM), inactives show at the highest dose activity change, negative = inhibition, usual class: inhibitors | HEK-293 ATXN2-luciferase reporter, luminescence, 24 h | AID 1745845 | 0.72% of 360,000 active; note: % is set by controls: 0 for no effect and ±100 for the full control effect; nearly all actives have a fitted effect of over 55% in size
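qHTS (up to 57 uM final) was run with 24 h compound exposure of reporter cells at 37 °C. Each well was multiplexed: SteadyGlo luminescence measured ATXN2-luciferase expression after a fluorogenic Gly-Phe-AFC viability readout (25 uM final).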
TGFb inhibitor = blocks TGF-b signaling; AID 588855; 1.2% of 410,000 active; Potency, µM (highest dose often 46.1 µM), without a hit: at the top dose activity, negative = inhibition, actives largely listed as inhibitors; HepG2 CAGA-GFP TGF-b/SMAD3 reporter, GFP fluorescence, 18 h; TGF-beta stimulated, 500 pg/mL final; note: % is set by controls: 0 for no effect and ±100 for the full control effect; nearly all actives have a fitted effect of over 65% in size
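TGF-beta reporter screen: HEPG2 CAGA-GFP, 1% FBS, 500 pg/mL TGF-beta final, 18 h; per-cell GFP summed per well; curves fitted and categorized by class.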
S2 tox = cell viability loss in ATXN counter-screen; S2 cells (HEK-293 line with an ATXN2-luciferase reporter) viability, CellTiter-Fluor protease fluorescence, 24 h; Potency, µM (top dose mostly 56.7 µM), usual class: cytotoxic; 0.49% of 400,000 active; AID 651635; note: nearly all actives have a fitted effect of over 40% in size
HepG2 viability = HepG2 cytotoxicity, counter-screen for TGF-b inhibitors; HepG2 CAGA-GFP viability, ATP luminescence, 18 h; Potency, µM (titrated, usually from 46.1 µM), without a hit: top-dose activity change, negative = cytotoxicity, actives largely listed as cytotoxic; 0.76% of 410,000 active; AID 588856
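HepG2 CAGA-GFP cells (1000/well, DMEM with 1% FBS) received compound, then TGF-beta at 500 pg/mL final, and were incubated 18 hours at 37 degrees C. Viability was read by CellTiter-Glo luminescence. Media-only wells were set as complete cell-killing and DMSO as no toxicity.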
HT1080 IDH1KD tx = toxicity to HT-1080 IDH1 knockdown cells (counter line); 2% of 360,000 active; HT-1080 IDH1 knockdown viability, ATP luminescence, 48 h; AID 686971; Potency, µM (titrated, usually from 46.1 µM), inactives show top-dose activity, negative = toxicity, usual class: cytotoxic;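 note: 0% = DMSO wells and -100% = cell-free medium wells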
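After a 2 h attachment period, IDH1KD HT-1080 cells took pin-transferred compound for 48 h at 37 °C; ATP-based luminescence after 10 min room-temperature reagent incubation reported viability.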
* hit, by the source's call; i = inactive; ? = inconclusive; . = no result shown; ! = not confirmed by another sample; [ ] = dose if it differs, or a comment. Rows were chosen to be rich in hits. Some 3.8% of all compounds tested hit in one or more screens of this group. Calls come from the whole dose curve; as a rule, active = well fitted curve in the direction sought with a large enough effect; inconclusive = small, poorly fitted or top-dose-only effect, or another doubt; inactive = no such curve, though single readings can be large; an effect the other way counts as inactive or inconclusive. Potency is the fitted concentration of half-maximal effect.

SMILES	HT1080-NT tox	ATXN2 expr inh	TGFb inhibitor	S2 tox	HepG2 viability	HT1080 IDH1KD tx
CN(C)CCCN(C(=O)CCSc1ccccc1)c1nc2cc3c(cc2s1)OCO3	?	?	?	?	-155%	18µM*
CC1CN(CCNC(=O)C2CCCc3c2[nH]c2ccccc32)Cc2ccccc2O1 (stereo not drawn)	.	.	.	i	.	.
Cc1ccc(CN(C)C(=O)c2ccc(NS(=O)(=O)c3ccc4[nH]c(=O)[nH]c4c3)cc2)cc1	-1%	10%	?	i	5%	6%
CC(C)Oc1ccc(CNC(=O)CC(c2ccccc2)c2cc(Cl)ccc2O)cc1 (stereo not drawn)	?	?	?	?	16µM*	?
CC(=O)c1cc2c(cc1NS(=O)(=O)c1ccccc1)OCO2	?	-1%	0%	i	-27%	2%
CCOc1ccc(CNC(=O)c2cc3c(=O)n(Cc4cccs4)ccc3nc2C)cc1	.	.	?	.	-19%	.
CCCN1C(=O)/C(=C/c2ccncc2)SC1=S	0%	-25%	7%	i	7%	12%
Cc1ccc(NC(=S)NNc2ncc(C(F)(F)F)cc2Cl)c(C)c1	?	-31%	?	i	-32%	?
CCCC[C@@H]1CCCO[C@@](C(=O)NCC2CC2)(C(F)(F)F)C1	.	.	?	.	-15%	.
O=C(Nc1ccc(F)c(Cl)c1)N1CCC(CN2CCc3ccccc3C2)CC1	.	.	?	.	-39%	.
CC(C)(C)OC(=O)N1CCN(c2nc(-c3cccs3)nc3ccccc23)CC1	2%	.	.	.	.	1%
Cc1cc(-n2c(C)cc(C(=O)CCl)c2C)no1	5.8µM*	15%[11.3 µM]	8.9µM*	?	11µM*	7.3µM*
Cc1cccc(NC(=O)Cn2c(=O)n(Cc3ccc4c(c3)OCO4)c(=O)c3ccccc32)c1	.	-1%	-18%	i	-9%	.
CCN(CC)c1ccc(/C=N/Nc2ccc(C)cc2)c(O)c1	-7%	-16%	-10%	i	-6%	-6%
CN(C)c1ccc(/C=C/c2c[n+](C)cc3ccccc23)cc1	.	.	13µM*	.	-25%	.
CN(C)c1ccc(/C=C/c2ccc3ccccc3[n+]2C)cc1	?	?	2.2µM*	10µM*	7.1µM*!	1.3µM*
COc1ccc(S(=O)(=O)N2CCCCCC2)cc1C(=O)N(C)CCOc1ccc(Cl)cc1	?	?	-23%	?	-8%	-30%
CCCCCCCCCCCCCC(=O)Nc1ccc(/C=C/c2ccnc3ccccc23)cc1	.	.	4%	.	-8%	.
CCOC(=O)c1c(C)oc2ncnc(N3CCN(c4cccc(Cl)c4)CC3)c12	.	?	11µM*	?	-46%	.
CS(=O)(=O)c1oc(-c2ccc(F)cc2)nc1S(=O)(=O)c1ccc(Cl)cc1	.	.	3.2µM*	.	5µM*	.
CCCCCc1cc(=O)oc2c(C(CCN3CCCC(C)C3)c3cc(OC)c(OC)c(OC)c3)c(OC)cc(OC)c12 (stereo not drawn)	?	?	?	32µM*	16µM*	?
CC(C)c1ccc(NC(=O)N2CCc3nc(NCc4cccc(Oc5ccccc5)c4)ncc3C2)cc1	?	-32%	-18%	i	-16%	?
C1Cc2[nH]nc(-c3nn[nH]n3)c2C1	.	-7%	.	.	.	.
COc1ccc(C(=O)Nc2nc(-c3nnn(-c4ccc(F)cc4F)c3C)ns2)cc1	.	11µM*	?	?	-36%	.
COCCn1c2c([n+](Cc3cnccn3)c1C)C(=O)c1ccccc1C2=O	.	0.054µM*	.	.	.	.
SMILES	HT1080-NT tox	ATXN2 expr inh	TGFb inhibitor	S2 tox	HepG2 viability	HT1080 IDH1KD tx
Cc1ccc(C(O)c2ncc(-c3ccccc3Cl)[nH]2)cc1 (stereo not drawn)	17%	29%	-2%	i	-18%	10%
O=C(CN1c2ccccc2Sc2ccccc21)NNC(=O)Nc1ccc(Cl)cc1	23µM*	-31%	?	i	-61%	21µM*
COc1ccc(-c2cc(-c3ccccc3)nc(N)n2)c(O)c1	-1%	56%	?	i	-19%	?
COc1ccc(C(CC(=O)Nc2cccc(C)c2C)N2Cc3ccccc3C2=O)cc1 (stereo not drawn)	.	.	-10%	.	-23%	.
CCSc1nc2ccccc2n1C(=O)/C=C\c1ccc(OC)c(OC)c1	-20%	13µM*	-27%	?	-3%	?
Cc1cc(C)c(CSc2ncc(-c3ccc([N+](=O)[O-])cc3)[nH]2)c(C)c1	?	?	?	i	-9%	26µM*
COc1ccc(/C=N\NC(=O)c2ccccc2Br)cc1COc1ccccc1	?	?	?	?	-57%	?
CCCN1CNc2c(c(=O)[nH]c(=S)n2CCc2ccccc2Cl)C1	5%	.	.	.	.	7%
O=S(=O)(N=Cc1c(O)ccc2ccccc12)c1cccs1	.	47%	.	.	.	.
Cc1ccccc1C(=O)N/N=C/c1ccc([N+](=O)[O-])s1	20µM*	7.9µM*	?	?	-109%	8.9µM*
S=c1[nH]nc(-c2cc(-c3ccccc3)n[nH]2)n1/N=C/C(Br)=C/c1ccccc1	7.3µM*	?	11µM*	30µM*	-27%	5.8µM*
CN1CCN(c2ccc(-c3cc(NC=O)c4ncc(-c5ccc(F)c(Cl)c5)n4c3)cc2)CC1	?	?	20µM*	.	-86%	?
Cc1ccc2c(C(=O)CNC3=NCCS3)c(C)[nH]c2c1	.	.	0%	.	-14%	.
Cc1cc(C(=O)Nc2ccc3c(c2)OCO3)no1	?	-9%	-3%	i	-15%	21µM*
CCCc1cc(=O)[nH]c(SCC(=O)c2cc(C)n(CC(F)(F)F)c2C)n1	5%	-10%	3%	i	0%	-3%

Assay outcomes (PubChem BioAssay)
